Measured values from PubChem BioAssay (Tox21).
Values joined by “and” are separate entries in the source; they are usually repeats but may differ in a detail not shown here. Equal values may be shown once. Inconclusive results are not listed. Where a structure was tested more than once in an assay, its records may differ in their call. Active and inactive are the calls of the source. Unless noted, the call rests on the fitted dose curve; in most records, active means well fitted curve in the direction sought with a large enough effect in the repeat runs; inconclusive means weak or mixed curves; inactive means flat fitted curve, though single readings scatter. Starred links: 1 amine or outer side, 2 acyl side, 3 side chain; linkers in the order of their positions; H or OH if unused. Positions of bridges follow the written chain, without caps; N, C: chain ends. Non-standard residues stand in square brackets, D forms with d. Residues, ends and D or L forms follow the SMILES beside them. Chains are numbered I, II in the order given. Actinocin(9to1) = Cc1c2oc3c(C)ccc(C(=O)[*:1])c3nc-2c(C(=O)[*:2])c(N)c1=O; NMeV = CN[C@H](C(=O)O)C(C)C; Sar = CNCC(=O)O

Assays:
[1] = qHTS assay to test for compound auto fluorescence at 535 nm (green) in HEK293 cells (AID 720680)
[2] = qHTS assay to test for compound auto fluorescence at 535 nm (green) in HEK293 cell free culture (AID 720682)
In short: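 Green-channel intensity (Ex/Em 485/535 nm) was recorded from compound-treated wells containing only DMEM with 10% FBS. Fluorescein provided the equivalency standard.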

[3] = qHTS assay to test for compound auto fluorescence at 590 nm (red) in HEK293 cell free culture (AID 720683)
In short: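 Red-channel autofluorescence of compounds in culture medium (DMEM, 10% FBS), no cells, measured at 540/590 nm. Rose Bengal sodium is the reference fluorophore for equivalence.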

[4] = qHTS assay to test for compound auto fluorescence at 590 nm (red) in HepG2 cell free culture (AID 720684)
In short: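 Cell-free; medium MEM + 10% FBS; compound or DMSO added by pintool; read Ex 540/Em 590 nm; Rose Bengal sodium as red reference fluorophore.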

[5] = qHTS assay to test for compound auto fluorescence at 460 nm (blue) in HepG2 cell free culture (AID 720685)
In short: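 Cell-free plates of MEM plus 10% FBS received 23 nL compound or DMSO vehicle; blue-channel (405/460 nm) intensity scored against triamterene as reference fluorophore.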

[6] = qHTS assay to test for compound auto fluorescence at 535 nm (green) in HepG2 cell free culture (AID 720686)
[7] = qHTS assay to test for compound auto fluorescence at 460 nm (blue) in HepG2 cells (AID 720687)
In short: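 Blue-channel autofluorescence (Ex/Em 405/460 nm, triamterene-equivalent) was measured after 1 hr compound exposure at 37 C, 5% CO2. Cells were HepG2, plated overnight at 37 C in MEM plus 10% FBS.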

[8] = biological target: Glucocorticoid receptor (Homo sapiens) (UniProt P04150); assay: qHTS assay to identify small molecule agonists of the glucocorticoid receptor (GR) signaling pathway (AID 720691; active means well fitted activation curve with a large enough effect in the signal ratio in the repeat runs, not every such curve was filed as active; the % refers to the signal ratio; further: potency means the concentration at half of the fitted maximal effect)
Chain of Glucocorticoid receptor (Homo sapiens) (P04150 whole entry, looked up): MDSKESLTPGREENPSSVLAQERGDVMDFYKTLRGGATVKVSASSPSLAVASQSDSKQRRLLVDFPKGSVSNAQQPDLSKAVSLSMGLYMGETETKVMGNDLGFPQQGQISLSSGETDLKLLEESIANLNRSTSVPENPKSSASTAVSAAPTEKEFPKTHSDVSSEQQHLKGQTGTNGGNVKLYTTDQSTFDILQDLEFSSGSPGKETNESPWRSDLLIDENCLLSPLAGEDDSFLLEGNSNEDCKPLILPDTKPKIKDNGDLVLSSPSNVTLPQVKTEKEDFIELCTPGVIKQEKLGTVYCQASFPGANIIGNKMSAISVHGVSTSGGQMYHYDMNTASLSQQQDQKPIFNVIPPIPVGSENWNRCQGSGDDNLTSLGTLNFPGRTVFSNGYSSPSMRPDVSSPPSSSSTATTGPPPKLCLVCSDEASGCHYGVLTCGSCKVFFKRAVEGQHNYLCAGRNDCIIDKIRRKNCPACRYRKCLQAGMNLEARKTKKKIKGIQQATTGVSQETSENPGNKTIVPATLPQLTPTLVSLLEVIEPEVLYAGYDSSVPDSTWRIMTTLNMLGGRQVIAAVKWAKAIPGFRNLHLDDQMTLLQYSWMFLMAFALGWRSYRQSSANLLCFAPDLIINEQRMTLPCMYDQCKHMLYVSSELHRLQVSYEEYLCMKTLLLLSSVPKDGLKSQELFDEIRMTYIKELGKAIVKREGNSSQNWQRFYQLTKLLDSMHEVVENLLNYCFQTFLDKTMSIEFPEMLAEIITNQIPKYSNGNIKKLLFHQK
In short: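 Compounds in DMSO, alongside positive controls, were added to GR-bla HeLa reporter cells and incubated 18 h at 37 C; GRE-driven beta-lactamase was detected by fluorescence after 2 h with FRET substrate at room temperature.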

[9] = biological target: Glucocorticoid receptor (Homo sapiens) (UniProt P04150); assay: qHTS assay to identify small molecule antagonists of the glucocorticoid receptor (GR) signaling pathway (AID 720692; active means well fitted inhibition curve with a large enough effect in the signal ratio in the repeat runs, not every such curve was filed as active; the % refers to the signal ratio; further: potency means the concentration at half of the fitted maximal effect)
In short: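 In a 1536-well cell format, compounds were added 4 h after seeding GR-bla HeLa cells, together with dexamethasone at 5 nM final; reporter activity was measured by FRET-substrate fluorescence following 18 h at 37 C.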

Measured: Potency

NCCO
not listed: [9]
inactive: all other assays above

CC(C)CCCCCCc1ccc(O)cc1
not listed: [4] | [9]
inactive: all other assays above

CCCCC(CC)COC(=O)CC(C(=O)OCC(CC)CCCC)S(=O)(=O)O (configuration not stated)
not listed: [4] | [9]
inactive: all other assays above

CC(=O)Nc1ccc(C(=O)CCl)cc1
not listed: [4]
inactive: all other assays above

Cc1occc(=O)c1OC(=O)C(C)C
inactive: all assays above

Cc1ccnc2c1NC(=O)c1cccnc1N2C1CC1
inactive: all assays above

CC(=O)O[C@]1(C(C)=O)CC[C@H]2[C@@H]3C[C@H](C)C4=CC(=O)CC[C@]4(C)[C@H]3CC[C@@]21C
active: [8] 37.9 nM and 21.9 nM
not listed: [9]
inactive: all other assays above

OCCOCCN1CCN(C(c2ccccc2)c2ccc(Cl)cc2)CC1 (configuration not stated)
not listed: [4] | [8] | [9]
inactive: all other assays above

Nc1cc(S(=O)(=O)O)cc2cc(S(=O)(=O)O)cc(O)c12
inactive: all assays above

O=C(Oc1ccccc1)c1ccccc1O
inactive: all assays above

CC(C)(C)c1ccccc1
not listed: [4] | [8] | [9]
inactive: all other assays above

Cc1c2oc3c(C)ccc(C(=O)N[C@@H]4C(=O)N[C@H](C(C)C)C(=O)N5CCC[C@H]5C(=O)N(C)CC(=O)N(C)[C@@H](C(C)C)C(=O)O[C@@H]4C)c3nc-2c(C(=O)N[C@@H]2C(=O)N[C@H](C(C)C)C(=O)N3CCC[C@H]3C(=O)N(C)CC(=O)N(C)[C@@H](C(C)C)C(=O)O[C@@H]2C)c(N)c1=O (I: T[dV]P[Sar][NMeV] / II: T[dV]P[Sar][NMeV]; ester I:1-I:C, II:1-II:C; linker I:N-II:N via Actinocin(9to1))
active: [9] 134 nM
not listed: [4] | [8]
inactive: all other assays above

CCC(C)(C)C(=O)O[C@H]1C[C@@H](C)C=C2C=C[C@H](C)[C@H](CC[C@@H]3C[C@@H](O)CC(=O)O3)[C@H]21
6.44 µM (active) and inactive: [8]
not listed: [9]
inactive: all other assays above

CNCCC(Oc1ccc(C(F)(F)F)cc1)c1ccccc1 (configuration not stated)
not listed: [4]
inactive: all other assays above

O=C(Cl)c1cccc(C(=O)Cl)c1
inactive: all assays above

c1ccc2cc3c(ccc4ccccc43)cc2c1
not listed: [4] | [8] | [9]
inactive: all other assays above

Oc1c(Cl)cc(Cl)c(Cl)c1Cc1c(O)c(Cl)cc(Cl)c1Cl
not listed: [4] | [8] | [9]
inactive: all other assays above

Nc1nc2ccccc2[nH]1
inactive: all assays above

N[C@@H]1CONC1=O
not listed: [9]
inactive: all other assays above

c1cc(C(c2ccc(OCC3CO3)cc2)C(c2ccc(OCC3CO3)cc2)c2ccc(OCC3CO3)cc2)ccc1OCC1CO1 (configuration not stated)
not listed: [7]
inactive: all other assays above

O=Cc1ccc(Cl)cc1
not listed: [8] | [9]
inactive: all other assays above

CCCC(=O)c1ccccc1
inactive: all assays above

CC(=O)N[C@@H](CS)C(=O)O
inactive: all assays above

CCN1CCCC1CNC(=O)c1cc(S(=O)(=O)CC)c(N)cc1OC (configuration not stated)
inactive: all assays above

[Cl][In]([Cl])[Cl]
not listed: [4] | [9]
inactive: all other assays above

CC(C)(C)NCC(O)c1cc(O)cc(O)c1 (configuration not stated)
not listed: [8] | [9]
inactive: all other assays above

CCCNC(C)C(=O)Nc1ccccc1C (configuration not stated)
inactive: all assays above
